Source: PubChem BioAssay (NCATS)
Several values for one entry are separate records, joined by “and”; a condition that tells them apart may be missing. Identical values can stand only once. Inconclusive results are not listed. A call without a number means that no potency is given here. Values without a mark were called inactive. Activity calls are given as the source filed them. Calls come from the whole dose curve; as a rule, active = well fitted curve in the direction sought with a large enough effect; inconclusive = small, poorly fitted or top-dose-only effect, or another doubt; inactive = no such curve, though single readings can be large; an effect the other way counts as inactive or inconclusive. Positions of bridges follow the written chain, without caps; N, C: chain ends. Non-standard residues stand in square brackets, D forms with d. Residues, ends and D or L forms follow the SMILES beside them. ξ: configuration not given here. *: point of attachment. Octanoyl(6-Me) = CCC(C)CCCCC(=O)*; ξThr(3R) = C[C@@H](O)C(N)C(=O)O; dDab = NCC[C@@H](N)C(=O)O; Dab = NCC[C@H](N)C(=O)O

Assays:
[1] = molecular target: Cellular tumor antigen p53 (Homo sapiens) (UniProt P04637); test: Primary qHTS for small molecule compounds that upregulate eGFP-tagged delta133p53alpha (in N-terminal) cells. (AID 2060322); details: NCI-H358 eGFP-delta133p53alpha fluorescence, 24 h; activation: stronger effect = higher value; note: nearly all actives have a fitted effect of over 75% in size;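 for activation: cells pre-induced with doxycycline then dosed without doxycycline; series mostly up to about 56 µM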
Chain of Cellular tumor antigen p53 (Homo sapiens) (P04637 whole entry, looked up): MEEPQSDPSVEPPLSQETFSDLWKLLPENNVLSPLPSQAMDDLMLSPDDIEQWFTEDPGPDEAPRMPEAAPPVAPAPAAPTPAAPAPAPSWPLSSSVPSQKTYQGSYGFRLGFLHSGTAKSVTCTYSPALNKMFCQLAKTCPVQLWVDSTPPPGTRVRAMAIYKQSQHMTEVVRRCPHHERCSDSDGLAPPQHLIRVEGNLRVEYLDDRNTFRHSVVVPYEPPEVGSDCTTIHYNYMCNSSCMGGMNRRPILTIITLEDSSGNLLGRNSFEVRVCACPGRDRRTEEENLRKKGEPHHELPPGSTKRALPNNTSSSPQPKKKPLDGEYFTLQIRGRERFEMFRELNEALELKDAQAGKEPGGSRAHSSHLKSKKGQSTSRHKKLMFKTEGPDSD
Summary of the method: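 NCI-H358 cells pre-induced 24 h with 10 ng/ml doxycycline for eGFP-delta133p53alpha, plated dox-free and exposed 24 h at 37C to titrated compounds. Fixed, Hoechst-stained; gated GFP peak intensity by laser scanning cytometry, normalized to DMSO (0%) and 57.5 uM 5-azacytidine (100%).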

[2] = BET inhibitor-based combinations targeting novel dependencies in MECOM-rearranged (r) AML: SET-2 cell line (AID 2202231); details: SET-2 AML cells viability, CellTiter-Glo luminescence, 48 h; viability: stronger effect = lower value, concentration not given here; note: nearly all actives have a fitted effect of over 35% in size
Summary of the method: (§1)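 500 cells/well; 11-pt dose curve; 48 h, standard incubator; CellTiter-Glo luminescence after 15 min RT; DMSO/empty-well normalization; AUC plus Z-AUC (mean-centered within each line).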

[3] = BET inhibitor-based combinations targeting novel dependencies in MECOM-rearranged (r) AML: OCI-AML3 cell line (AID 2202232); details: Potency: OCI-AML3 viability; note: nearly all actives have a fitted effect of over 35% in size
Summary of the method: as §1

[4] = BET inhibitor-based combinations targeting novel dependencies in MECOM-rearranged (r) AML: MV-4-11 cell line (AID 2202233); note: nearly all actives have a fitted effect of over 45% in size
Summary of the method: (§2)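 Cells were plated at 500 per well and exposed to each drug across an 11-point dose range for 48 hr at standard incubator conditions. Viability was read by CellTiter-Glo luminescence, and activity was expressed as AUC and per-cell-line Z-transformed AUC.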

[5] = BET inhibitor-based combinations targeting novel dependencies in MECOM-rearranged (r) AML: HNT-34 cell line (AID 2202234); note: nearly all actives have a fitted effect of over 35% in size
Summary of the method: as §2

[6] = BET inhibitor-based combinations targeting novel dependencies in MECOM-rearranged (r) AML: UCSD-AML1 cell line (AID 2202235); note: nearly all actives have a fitted effect of over 40% in size
Summary of the method: as §2

[7] = BET inhibitor-based combinations targeting novel dependencies in MECOM-rearranged (r) AML: AML-191 cell line (AID 2202236; note: nearly all actives have a fitted effect of over 35% in size)
Summary of the method: as §1

[8] = BET inhibitor-based combinations targeting novel dependencies in MECOM-rearranged (r) AML: AML-194 cell line (AID 2202237; note: nearly all actives have a fitted effect of over 40% in size)
Summary of the method: as §1
Potency is the fitted concentration of half-maximal effect.

Compound	activation [1]	viability [2] [%]	Potency [3]	Potency [4]	Potency [5]	Potency [6]	Potency [7]	Potency [8]	Potency [1]	Potency [2]
Cc1cc2cc3c(C)cc(=O)oc3c(C)c2o1	-5.86% and 16.7%	111	inactive	inactive	inactive	inactive	inactive	inactive	–	–
C=C(C)[C@@H]1CC[C@]2(C)CC[C@]3(C)[C@H](CC[C@@H]4[C@@]5(C)CC[C@H](O)C(C)(C)[C@H]5CC[C@]43C)[C@@H]12	-1.45%	117	inactive	inactive	inactive	inactive	inactive	inactive	–	–
NNC(=O)c1ccncc1	-11.9% and -4.14%	110	inactive	inactive	inactive	inactive	inactive	inactive	–	–
COCCCN1CCC(NC(=O)c2cc(Cl)c(N)c3c2OCC3)CC1	-6.16%	118	inactive	inactive	inactive	inactive	inactive	inactive	–	–
c1cc(CN2CCCNCCNCCCNCC2)ccc1CN1CCCNCCNCCCNCC1	39.7%	87.5	inactive	inactive	inactive	inactive	inactive	inactive	–	–
Nc1cccc2c1C(=O)N(C1CCC(=O)NC1=O)C2=O (stereo unspecified)	28.8%	112	inactive	1.3 nM (active)	inactive	inactive	inactive	inactive	–	–
CC(C)C[C@H](NC(=O)CNC(=O)c1cc(Cl)ccc1Cl)B1OC(=O)CC(CC(=O)O)(C(=O)O)O1 (stereo partly specified)	–	–	132 nM (active)	132 nM (active)	132 nM (active)	166 nM (active)	166 nM (active)	186 nM (active)	9.68 µM (active)	118 nM (active)
O=C1CCCC(=O)C1C(=O)c1ccc(C(F)(F)F)cc1[N+](=O)[O-]	24.5%	111	inactive	inactive	inactive	inactive	inactive	inactive	–	–
CCOC(=O)C1=C[C@@H](OC(CC)CC)[C@H](NC(C)=O)[C@@H](N)C1	-8.89%	112	inactive	inactive	inactive	inactive	inactive	inactive	–	–
C[C@H](NC(=O)c1sccc1OCc1ccc(Cl)cc1)c1ccccc1	16.4%	–	inactive	13200 nM (active)	inactive	inactive	inactive	inactive	–	16600 nM (active)
CC(C)C[C@H](NC(=O)[C@H](CCc1ccccc1)NC(=O)CN1CCOCC1)C(=O)N[C@@H](Cc1ccccc1)C(=O)N[C@@H](CC(C)C)C(=O)[C@@]1(C)CO1	–	–	20.9 nM (active)	20.9 nM (active)	23.5 nM (active)	41.7 nM (active)	52.5 nM (active)	52.5 nM (active)	110 nM (active) and 273 nM (active)	83.3 nM (active)
Nc1nc(-c2nn(Cc3ccccc3F)c3ncccc23)nc(N)c1N1CCOCC1	6.49%	123	1.8 nM (active)	inactive	inactive	inactive	inactive	inactive	–	–
Cc1ccccc1N1C(=O)c2cc(S(N)(=O)=O)c(Cl)cc2NC1C (stereo unspecified)	-15.9% and -14.5%	115	inactive	inactive	inactive	inactive	inactive	inactive	–	–
CO[C@@H]1[C@@H](OC(N)=O)[C@@H](O)[C@H](Oc2ccc3c(O)c(NC(=O)c4ccc(O)c(CC=C(C)C)c4)c(=O)oc3c2C)OC1(C)C	-10.7% and -17.4%	122	inactive	inactive	inactive	inactive	inactive	inactive	–	–
CN(C)c1ccc(C(=C2C=CC(=[N+](C)C)C=C2)c2ccc(N(C)C)cc2)cc1	-20.9%	–	1320 nM (active)	662 nM (active)	934 nM (active)	1050 nM (active)	1180 nM (active)	934 nM (active)	–	1050 nM (active)
c1ccc2c(-c3cnn4cc(-c5ccc(N6CCNCC6)cc5)cnc34)ccnc2c1	75.9%	–	2950 nM (active)	934 nM (active)	4680 nM (active)	2950 nM (active)	2630 nM (active)	2630 nM (active)	–	3320 nM (active)
CCC(C)CCCCC(=O)N[C@@H](CCN)C(=O)NC(C(=O)N[C@H](CCN)C(=O)N[C@@H]1CCNC(=O)C([C@@H](C)O)NC(=O)[C@@H](CCN)NC(=O)[C@@H](CCN)NC(=O)[C@@H](CC(C)C)NC(=O)[C@H](Cc2ccccc2)NC(=O)[C@H](CCN)NC1=O)[C@@H](C)O (stereo partly drawn) ({Octanoyl(6-Me)}-[Dab][ξThr(3R)][dDab][dDab][Dab]F[dL][dDab][dDab][ξThr(3R)]; lactam 4-C)	11.9%	126	inactive	inactive	inactive	inactive	inactive	inactive	–	–
